# Measured values published in PubChem BioAssay (EPA / NIEHS).
# Records with an inconclusive call do not appear. Activity calls are given as the source filed them. Rule for the calls, unless noted: active = hit-call score of the fitted dose curve at least 0.9, where 1 is the maximum; inconclusive = response in the unintended direction; inactive = score below 0.9.
# How the values were obtained:
# [1] = ATG_TAL_CIS: Attagene CIS-FACTORIAL HepG2 Assay for human TAL Basal Promoter (AID 2282966; active = hit-call score of the fitted dose curve at least 0.9, where 1 is the maximum; inactive = score below 0.9;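 note: background control endpoint measuring basal TAL promoter reporter mRNA not a specific factor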); conditions: HepG2 Attagene cis-factorial TAL promoter reporter; actives raise or lower the signal
# Outline: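 Steps: transfect HepG2 with multiple reporter transcription units; dose 24 h; isolate RNA, reverse-transcribe, PCR-amplify, label with 6-FAM, digest with HpaI; resolve by capillary electrophoresis. Bidirectional fitting against DMSO baseline.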
# [2] = ATG_TGFb_CIS: Attagene CIS-FACTORIAL HepG2 Assay for human Transforming Growth Factor (TGF) (AID 2282967; active = hit-call score of the fitted dose curve at least 0.9, where 1 is the maximum; inactive = score below 0.9); conditions: HepG2 Attagene CIS TGFb reporter, mRNA transcription; actives raise or lower the signal
# Outline: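 HepG2 cells transiently transfected with cis-promoter-driven multiplexed reporter units; 24 h compound exposure. Reporter mRNA measured by RT-PCR, 6-FAM labeling, HpaI digestion and capillary electrophoresis; bidirectional fit versus DMSO baseline.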
# [3] = ATG_VDRE_CIS: Attagene CIS-FACTORIAL HepG2 Assay for human Vitamin D Receptor Element (VDRE) (AID 2282968; active = hit-call score of the fitted dose curve at least 0.9, where 1 is the maximum; inactive = score below 0.9); conditions: HepG2 VDRE cis-reporter transcription, actives raise or lower the signal
# Outline: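 HepG2 cells transiently transfected with cis-element reporter units, dosed 24 h; reporter mRNA measured by RT-PCR, 6-FAM labeling, HpaI digestion and capillary electrophoresis. Activity fitted bidirectionally against DMSO baseline.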
# [4] = biological target: Estrogen receptor (Homo sapiens) (UniProt P03372); assay: ATG_ERa_TRANS: Attagene TRANS-FACTORIAL HepG2 Assay for human Estrogen Receptor alpha (ERa) (AID 2282970); conditions: HepG2 Attagene TRANS ERa GAL4 reporter, mRNA
# Outline: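 Multiplexed cell-based reporter format in HepG2: chimeric ERa-Gal4 protein drives GAL4-UAS reporter transcription. Fluorescent reporter mRNA quantified by capillary electrophoresis 24 hours after dosing; endpoint fitted as signal gain against DMSO.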
# [5] = biological target: X-box-binding protein 1 (Homo sapiens) (UniProt P17861); assay: ATG_Xbp1_CIS: Attagene CIS-FACTORIAL HepG2 Assay for human X-box Binding Protein 1 (XBP1) (AID 2282972; active = hit-call score of the fitted dose curve at least 0.9, where 1 is the maximum; inactive = score below 0.9); conditions: HepG2 XBP1 cis-element reporter, Attagene multiplex; actives raise or lower the signal
# Outline: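 HepG2 cells transiently transfected with cis-regulated multiple reporter transcription units; endogenous transcription factor activity measured 24 hours after chemical dosing. Reporter mRNA quantified by RT-PCR, 6-FAM primer extension, HpaI digestion and capillary electrophoresis; bidirectional fitting versus DMSO.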
# [6] = ATG_M_19_TRANS: Attagene TRANS-FACTORIAL HepG2 Assay for M19 Transcription Factor (Internal Marker) (AID 2282974); conditions: HepG2 Attagene TRANS-FACTORIAL M19 internal marker reporter
# Outline: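 Gain-of-signal in reporter mRNA, relative to DMSO, was scored from capillary electrophoresis fluorescence. HepG2 cells carried transiently transfected multiple reporter transcription units and were incubated with test chemicals for 24 h.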
# [7] = ATG_GAL4_TRANS: Attagene TRANS-FACTORIAL HepG2 Assay for GAL4 (Internal Marker) (AID 2282976); conditions: HepG2 Attagene TRANS GAL4 internal marker reporter
# Outline: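 Liver HepG2 line bearing multiplexed GAL4-UAS reporter constructs; 24 h chemical treatment. Transcripts were quantified as fluorescent fragments on capillary electrophoresis after RT-PCR and HpaI cut, with activity fitted upward from DMSO.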
# [8] = biological target: Hepatocyte nuclear factor 4-alpha (Homo sapiens) (UniProt P41235); assay: ATG_HNF4a_TRANS: Attagene TRANS-FACTORIAL HepG2 Assay for human Hepatocyte Nuclear Factor 4 alpha (HNF4a) (AID 2282982); conditions: HepG2 HNF4a transactivation reporter, mRNA readout
# Outline: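 HepG2 cells transiently transfected with multiplexed GAL4-UAS reporter units responsive to chimeric NR-GAL4 proteins; compound exposure 24 h. Reporter mRNA quantified by RT-PCR, 6-FAM labelling, HpaI digestion and capillary electrophoresis; gain of signal versus DMSO baseline.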
# [9] = ATG_M_06_TRANS: Attagene TRANS-FACTORIAL HepG2 Assay for M06 Transcription Factor (Internal Marker) (AID 2282983); conditions: HepG2 Attagene TRANS M06 internal marker reporter;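 note: reporter transcript level by RT-PCR then capillary electrophoresis fluorescence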
# Outline: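 Internal-marker background readout from a multiplexed TRANS reporter system in HepG2; 24 h dosing; mRNA induction quantified by RT-PCR plus capillary electrophoresis fluorescence; DMSO as negative control and baseline.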
# [10] = ATG_M_32_TRANS: Attagene TRANS-FACTORIAL HepG2 Assay for M32 Transcription Factor (Internal Marker) (AID 2282984); conditions: HepG2 Attagene TRANS M32 internal marker reporter;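 note: transcript level of a background control reporter unit measured by RT-PCR and capillary electrophoresis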
# Outline: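 HepG2 cells transiently transfected with multiple GAL4-UAS reporter transcription units, dosed for 24 hours; reporter mRNA quantified by RT-PCR, 6-FAM primer extension, HpaI digestion and capillary electrophoresis. Gain-of-signal fitted versus DMSO baseline; internal background-control marker.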
# [11] = biological target: Nuclear receptor subfamily 4 group A member 2 (Homo sapiens) (UniProt P43354); assay: ATG_NURR1_TRANS: Attagene TRANS-FACTORIAL HepG2 Assay for human Nuclear Receptor Related Protein 1 (NURR1) (AID 2282985); conditions: HepG2 Attagene TRANS reporter, mRNA readout
# Outline: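 HepG2 cells transiently transfected with GAL4-UAS reporter units and chimeric NR-Gal4 constructs; chemical exposure 24 h. Reporter mRNA quantified by RT-PCR, fluorescent labelling and capillary electrophoresis; gain of signal fitted relative to DMSO baseline.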
# [12] = biological target: Transcriptional activator Myb (Homo sapiens) (UniProt P10242); assay: ATG_Myb_CIS: Attagene CIS-FACTORIAL HepG2 Assay for human Myeloblastosis (Myb) Proto-Oncogene Transcription Factor (AID 2282986; active = hit-call score of the fitted dose curve at least 0.9, where 1 is the maximum; inactive = score below 0.9); conditions: HepG2 Attagene CIS-FACTORIAL Myb reporter transcription; actives raise or lower the signal
# Outline: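 Multiplexed cis-reporter system in HepG2: transient transfection, 24 h treatment, mRNA readout by RT-PCR and capillary electrophoresis. Both increases and decreases are scored versus DMSO negative control.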
# [13] = biological target: Nuclear respiratory factor 1 (Homo sapiens) (UniProt Q16656); assay: ATG_NRF1_CIS: Attagene CIS-FACTORIAL HepG2 Assay for human Nuclear Respiratory Factor 1 (NRF1) Orphan Gene (AID 2282987; active = hit-call score of the fitted dose curve at least 0.9, where 1 is the maximum; inactive = score below 0.9); conditions: HepG2 NRF1 cis-element reporter, Attagene multiplex; actives raise or lower the signal
# Outline: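 Endogenous factor activity was captured via cis-element-driven reporter transcripts in HepG2 cells. Following 24 h chemical treatment, transcripts were quantified by RT-PCR and capillary electrophoresis.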
# [14] = biological target: Glucocorticoid receptor (Homo sapiens) (UniProt P04150); assay: ATG_GR_TRANS: Attagene TRANS-FACTORIAL HepG2 Assay for human Glucocorticoid Receptor (GR) (AID 2282978); conditions: HepG2 Attagene TRANS GR reporter, mRNA transcription;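 note: activators score as hits since higher reporter transcript over DMSO is fitted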
# Outline: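 HepG2 transient transfection, multiple reporter units, GAL4-UAS under NR-GAL4 chimera control. 24 h treatment. Reporter mRNA by RT-PCR/CE fluorescence, DMSO as negative control.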
# [15] = biological target: Oxysterols receptor LXR-beta (Homo sapiens) (UniProt P55055); assay: ATG_LXRb_TRANS: Attagene TRANS-FACTORIAL HepG2 Assay for human Liver X Receptor beta (LXRb) (AID 2282981); conditions: HepG2 Attagene TRANS GAL4-LXRb reporter, mRNA
# Outline: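 HepG2 cells transiently transfected with multiple reporter transcription units carrying chimeric NR-Gal4 proteins acting on GAL4-UAS reporters; compound exposure 24 h. Reporter mRNA quantified by RT-PCR, 6-FAM labelling, HpaI digestion and capillary electrophoresis; gain of signal versus DMSO.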
# [16] = biological target: Oxysterols receptor LXR-alpha (Homo sapiens) (UniProt Q13133); assay: ATG_LXRa_TRANS: Attagene TRANS-FACTORIAL HepG2 Assay for human Liver X Receptor alpha (LXRa) (AID 2282980); conditions: HepG2 Attagene TRANS reporter, LXRa transactivation
# Outline: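 In this multiplexed TRANS system, compounds act on HepG2 cells carrying GAL4-UAS reporter units and a receptor-GAL4 fusion for 24 h. Induced reporter RNA is amplified, fluorescently labelled and sized by capillary electrophoresis, with DMSO as baseline.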
# [17] = biological target: Bile acid receptor (Homo sapiens) (UniProt Q96RI1); assay: ATG_FXR_TRANS: Attagene TRANS-FACTORIAL HepG2 Assay for Farnesoid X Receptor (FXR) (AID 2282979); conditions: HepG2 Attagene TRANS FXR-GAL4 reporter transcription;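 note: hits raise reporter mRNA above DMSO so AC50 marks FXR activation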
# Outline: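 After 24 h chemical treatment of transfected HepG2 cells, GAL4-UAS reporter transcripts driven by an exogenous FXR-GAL4 fusion were measured by RT-PCR and capillary electrophoresis. Increases over DMSO were fitted.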
# Chain of Glucocorticoid receptor (Homo sapiens) (P04150 whole entry, looked up, the tested form may be a part): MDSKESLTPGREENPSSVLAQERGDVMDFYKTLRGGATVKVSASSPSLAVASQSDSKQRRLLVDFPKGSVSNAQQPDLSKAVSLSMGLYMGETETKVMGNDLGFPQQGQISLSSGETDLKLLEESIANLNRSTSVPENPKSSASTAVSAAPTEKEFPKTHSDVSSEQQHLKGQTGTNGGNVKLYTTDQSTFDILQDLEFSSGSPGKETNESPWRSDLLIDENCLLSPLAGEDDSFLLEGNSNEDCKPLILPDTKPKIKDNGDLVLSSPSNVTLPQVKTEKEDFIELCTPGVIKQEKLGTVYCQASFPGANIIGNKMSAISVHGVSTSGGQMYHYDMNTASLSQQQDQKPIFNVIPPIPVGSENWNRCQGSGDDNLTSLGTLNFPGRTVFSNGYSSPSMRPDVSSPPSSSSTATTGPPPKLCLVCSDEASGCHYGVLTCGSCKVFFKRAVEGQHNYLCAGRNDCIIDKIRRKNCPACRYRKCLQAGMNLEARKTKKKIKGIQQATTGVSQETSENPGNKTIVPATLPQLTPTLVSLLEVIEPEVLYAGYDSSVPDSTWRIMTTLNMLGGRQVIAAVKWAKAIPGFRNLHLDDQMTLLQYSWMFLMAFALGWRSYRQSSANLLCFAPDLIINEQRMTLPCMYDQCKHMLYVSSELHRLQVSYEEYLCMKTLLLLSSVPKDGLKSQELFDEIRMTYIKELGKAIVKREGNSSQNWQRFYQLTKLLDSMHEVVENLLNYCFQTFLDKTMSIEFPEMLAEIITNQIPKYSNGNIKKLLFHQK
# Chain of Nuclear respiratory factor 1 (Homo sapiens) (Q16656 whole entry, looked up): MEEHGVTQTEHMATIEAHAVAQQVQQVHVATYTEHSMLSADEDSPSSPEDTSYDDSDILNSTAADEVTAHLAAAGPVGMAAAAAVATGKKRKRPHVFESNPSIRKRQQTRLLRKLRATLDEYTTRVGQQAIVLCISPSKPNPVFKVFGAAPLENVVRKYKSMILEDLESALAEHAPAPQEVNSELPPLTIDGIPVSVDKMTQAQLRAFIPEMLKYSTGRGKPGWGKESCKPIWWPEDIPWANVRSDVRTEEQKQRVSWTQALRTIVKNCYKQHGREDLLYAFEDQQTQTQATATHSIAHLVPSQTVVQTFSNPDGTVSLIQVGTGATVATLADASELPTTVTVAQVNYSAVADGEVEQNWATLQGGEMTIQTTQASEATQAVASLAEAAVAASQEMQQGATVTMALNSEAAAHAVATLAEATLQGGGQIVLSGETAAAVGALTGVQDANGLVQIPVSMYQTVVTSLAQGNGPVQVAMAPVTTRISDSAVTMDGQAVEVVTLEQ
# Chain of Nuclear receptor subfamily 4 group A member 2 (Homo sapiens) (P43354 whole entry, looked up, the tested form may be a part): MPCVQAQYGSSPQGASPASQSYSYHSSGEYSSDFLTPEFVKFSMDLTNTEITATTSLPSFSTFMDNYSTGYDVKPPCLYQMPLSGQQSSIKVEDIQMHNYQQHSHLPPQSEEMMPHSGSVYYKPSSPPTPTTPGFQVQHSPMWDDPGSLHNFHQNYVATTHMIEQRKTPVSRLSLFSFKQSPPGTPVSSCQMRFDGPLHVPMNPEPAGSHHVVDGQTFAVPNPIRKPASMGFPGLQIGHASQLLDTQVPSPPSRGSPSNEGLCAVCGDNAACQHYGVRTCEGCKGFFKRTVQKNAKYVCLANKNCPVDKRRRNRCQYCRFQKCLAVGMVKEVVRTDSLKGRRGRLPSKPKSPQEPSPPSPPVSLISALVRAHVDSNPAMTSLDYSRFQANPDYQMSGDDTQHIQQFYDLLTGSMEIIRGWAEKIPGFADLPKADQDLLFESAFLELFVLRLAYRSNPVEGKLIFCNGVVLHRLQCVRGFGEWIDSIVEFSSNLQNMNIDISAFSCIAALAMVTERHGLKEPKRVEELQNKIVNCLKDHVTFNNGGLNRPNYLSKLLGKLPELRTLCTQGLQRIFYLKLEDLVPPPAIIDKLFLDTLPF
# Chain of Oxysterols receptor LXR-alpha (Homo sapiens) (Q13133 whole entry, looked up, the tested form may be a part): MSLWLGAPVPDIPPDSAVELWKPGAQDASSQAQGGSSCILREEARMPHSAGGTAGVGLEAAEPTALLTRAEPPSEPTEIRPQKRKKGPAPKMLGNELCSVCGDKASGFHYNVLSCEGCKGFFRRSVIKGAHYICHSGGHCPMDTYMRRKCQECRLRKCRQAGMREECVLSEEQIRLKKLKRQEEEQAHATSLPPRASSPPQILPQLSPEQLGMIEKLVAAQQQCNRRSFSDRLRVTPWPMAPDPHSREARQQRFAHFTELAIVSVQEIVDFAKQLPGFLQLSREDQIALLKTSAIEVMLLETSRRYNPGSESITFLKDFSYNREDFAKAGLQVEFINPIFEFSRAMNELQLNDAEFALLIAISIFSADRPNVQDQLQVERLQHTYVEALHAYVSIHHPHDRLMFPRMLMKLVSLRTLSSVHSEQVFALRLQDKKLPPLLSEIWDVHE
# Chain of Hepatocyte nuclear factor 4-alpha (Homo sapiens) (P41235 whole entry, looked up, the tested form may be a part): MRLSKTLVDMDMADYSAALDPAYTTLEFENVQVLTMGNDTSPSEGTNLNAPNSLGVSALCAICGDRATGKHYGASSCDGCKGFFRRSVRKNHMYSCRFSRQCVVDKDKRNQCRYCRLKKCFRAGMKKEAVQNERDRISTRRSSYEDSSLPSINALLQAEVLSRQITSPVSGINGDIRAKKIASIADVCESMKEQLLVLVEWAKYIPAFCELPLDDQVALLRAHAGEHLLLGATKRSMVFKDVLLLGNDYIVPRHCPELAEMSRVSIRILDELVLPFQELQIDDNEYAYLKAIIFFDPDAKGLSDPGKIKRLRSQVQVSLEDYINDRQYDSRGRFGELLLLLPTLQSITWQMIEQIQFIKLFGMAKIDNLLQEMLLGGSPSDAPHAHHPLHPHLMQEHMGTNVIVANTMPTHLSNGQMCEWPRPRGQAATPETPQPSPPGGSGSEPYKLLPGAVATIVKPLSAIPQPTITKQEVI
# Chain of Oxysterols receptor LXR-beta (Homo sapiens) (P55055 whole entry, looked up, the tested form may be a part): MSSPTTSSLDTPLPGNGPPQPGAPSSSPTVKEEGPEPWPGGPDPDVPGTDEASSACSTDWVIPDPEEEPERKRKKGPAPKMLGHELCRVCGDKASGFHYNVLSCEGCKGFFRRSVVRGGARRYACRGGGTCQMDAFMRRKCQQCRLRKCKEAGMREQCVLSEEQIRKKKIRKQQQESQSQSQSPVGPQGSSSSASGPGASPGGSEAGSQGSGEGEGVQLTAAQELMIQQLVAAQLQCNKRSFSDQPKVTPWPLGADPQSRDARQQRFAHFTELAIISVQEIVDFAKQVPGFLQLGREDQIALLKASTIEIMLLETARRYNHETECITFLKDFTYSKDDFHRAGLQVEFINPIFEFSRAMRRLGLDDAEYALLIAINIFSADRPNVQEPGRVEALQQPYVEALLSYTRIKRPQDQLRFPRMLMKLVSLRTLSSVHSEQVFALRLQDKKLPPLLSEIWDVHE
# Chain of Estrogen receptor (Homo sapiens) (P03372 whole entry, looked up, the tested form may be a part): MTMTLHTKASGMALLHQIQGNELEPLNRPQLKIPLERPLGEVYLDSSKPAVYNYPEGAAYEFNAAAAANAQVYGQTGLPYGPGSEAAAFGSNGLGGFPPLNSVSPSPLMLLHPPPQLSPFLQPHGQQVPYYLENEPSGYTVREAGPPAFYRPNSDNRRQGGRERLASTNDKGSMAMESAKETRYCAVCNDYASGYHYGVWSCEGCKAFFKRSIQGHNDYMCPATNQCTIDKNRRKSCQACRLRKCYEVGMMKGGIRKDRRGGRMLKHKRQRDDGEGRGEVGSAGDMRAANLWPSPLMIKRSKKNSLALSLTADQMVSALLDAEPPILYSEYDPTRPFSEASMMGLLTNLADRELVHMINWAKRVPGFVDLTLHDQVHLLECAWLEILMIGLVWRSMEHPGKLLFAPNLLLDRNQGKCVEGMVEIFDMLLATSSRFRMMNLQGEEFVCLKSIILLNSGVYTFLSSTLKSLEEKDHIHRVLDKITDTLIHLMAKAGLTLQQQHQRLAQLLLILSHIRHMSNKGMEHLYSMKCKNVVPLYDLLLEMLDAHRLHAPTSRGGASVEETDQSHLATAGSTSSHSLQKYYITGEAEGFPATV
# Chain of Transcriptional activator Myb (Homo sapiens) (P10242 whole entry, looked up): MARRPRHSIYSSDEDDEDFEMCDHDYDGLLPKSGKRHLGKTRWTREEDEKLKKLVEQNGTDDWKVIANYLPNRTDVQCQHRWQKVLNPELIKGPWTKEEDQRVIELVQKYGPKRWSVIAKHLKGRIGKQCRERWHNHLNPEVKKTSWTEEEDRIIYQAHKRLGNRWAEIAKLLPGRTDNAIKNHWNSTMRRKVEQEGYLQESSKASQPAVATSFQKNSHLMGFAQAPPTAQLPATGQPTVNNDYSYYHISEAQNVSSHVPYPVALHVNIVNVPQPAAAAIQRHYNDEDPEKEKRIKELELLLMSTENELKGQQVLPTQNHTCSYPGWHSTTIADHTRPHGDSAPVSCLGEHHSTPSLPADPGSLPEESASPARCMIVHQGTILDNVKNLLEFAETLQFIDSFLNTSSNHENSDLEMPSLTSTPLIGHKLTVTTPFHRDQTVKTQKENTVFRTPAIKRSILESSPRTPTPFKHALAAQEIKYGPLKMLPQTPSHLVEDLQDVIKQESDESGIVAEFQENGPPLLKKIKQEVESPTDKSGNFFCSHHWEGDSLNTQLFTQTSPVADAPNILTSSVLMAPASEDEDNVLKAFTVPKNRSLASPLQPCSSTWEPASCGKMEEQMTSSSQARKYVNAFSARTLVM
# Chain of X-box-binding protein 1 (Homo sapiens) (P17861 whole entry, looked up): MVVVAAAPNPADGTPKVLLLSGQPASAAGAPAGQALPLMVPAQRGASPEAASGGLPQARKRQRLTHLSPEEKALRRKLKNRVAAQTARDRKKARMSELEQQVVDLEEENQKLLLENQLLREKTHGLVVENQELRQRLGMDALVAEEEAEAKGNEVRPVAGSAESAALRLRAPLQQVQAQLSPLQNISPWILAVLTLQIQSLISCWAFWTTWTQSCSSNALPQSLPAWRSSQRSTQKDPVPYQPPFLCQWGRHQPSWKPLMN
smiles,measurement,setting,value
CC(CC=O)CCCC(C)(C)O (stereo not given),outcome,[1],inactive
same,outcome,[2],inactive
same,outcome,[3],inactive
same,outcome,[4],inactive
same,outcome,[5],inactive
same,outcome,[6],inactive
same,outcome,[7],inactive
same,outcome,[8],inactive
same,outcome,[9],inactive
same,outcome,[10],inactive
same,outcome,[11],inactive
same,outcome,[12],inactive
same,outcome,[13],inactive
CC(=O)c1ccc2c(c1)CCCC2,outcome,[1],inactive
same,outcome,[2],inactive
same,outcome,[3],inactive
same,outcome,[4],inactive
same,outcome,[5],inactive
same,outcome,[6],inactive
same,outcome,[14],inactive
same,outcome,[15],inactive
same,outcome,[10],inactive
same,outcome,[13],inactive
CCCc1ccc(OC)cc1,outcome,[1],inactive
same,outcome,[2],inactive
same,outcome,[3],inactive
same,outcome,[4],inactive
same,outcome,[5],inactive
same,outcome,[6],inactive
same,outcome,[7],inactive
same,outcome,[16],inactive
same,outcome,[8],inactive
same,outcome,[10],inactive
same,outcome,[12],inactive
same,outcome,[13],inactive
CC(=O)OCC(=O)[C@@]12N=C(C)O[C@@H]1C[C@H]1[C@@H]3CCC4=CC(=O)C=C[C@]4(C)[C@H]3[C@@H](O)C[C@@]12C,outcome,[1],inactive
same,outcome,[2],inactive
same,AC50,[3],25 µM (active)
same,outcome,[4],inactive
same,outcome,[5],inactive
same,outcome,[6],inactive
same,outcome,[7],inactive
same,AC50,[14],0.0827 µM (active)
same,outcome,[16],inactive
same,outcome,[15],inactive
same,outcome,[10],inactive
same,AC50,[11],17.1 µM (active)
same,outcome,[12],inactive
same,outcome,[13],inactive
CC(C)(Oc1ccc(C2CC2(Cl)Cl)cc1)C(=O)O (stereo not given),outcome,[1],inactive
same,outcome,[2],inactive
same,outcome,[3],inactive
same,outcome,[4],inactive
same,outcome,[5],inactive
same,outcome,[7],inactive
same,outcome,[14],inactive
same,outcome,[16],inactive
same,outcome,[9],inactive
same,outcome,[10],inactive
same,outcome,[12],inactive
same,outcome,[13],inactive
CCCNC(=O)NS(=O)(=O)c1ccc(Cl)cc1,outcome,[1],inactive
same,outcome,[2],inactive
same,outcome,[3],inactive
same,outcome,[4],inactive
same,outcome,[5],inactive
same,outcome,[6],inactive
same,outcome,[7],inactive
same,outcome,[16],inactive
same,outcome,[9],inactive
same,outcome,[10],inactive
same,outcome,[12],inactive
same,outcome,[13],inactive
CCCCNc1ccc(NCCCC)c2c1C(=O)c1ccccc1C2=O,outcome,[1],inactive
same,outcome,[2],inactive
same,outcome,[3],inactive
same,outcome,[4],inactive
same,outcome,[5],inactive
same,outcome,[6],inactive
same,outcome,[14],inactive
same,outcome,[17],inactive
same,outcome,[8],inactive
same,outcome,[9],inactive
same,outcome,[10],inactive
same,outcome,[11],inactive
same,outcome,[12],inactive
same,outcome,[13],inactive
CCCCCc1ccc(Cl)cc1,outcome,[1],inactive
same,outcome,[2],inactive
same,outcome,[3],inactive
same,outcome,[4],inactive
same,outcome,[5],inactive
same,outcome,[6],inactive
same,outcome,[7],inactive
same,outcome,[14],inactive
same,outcome,[11],inactive
same,outcome,[13],inactive
Cc1ccc([N+](=O)[O-])cc1S(=O)(=O)O,outcome,[1],inactive
same,outcome,[2],inactive
same,outcome,[3],inactive
same,outcome,[4],inactive
same,outcome,[5],inactive
same,outcome,[6],inactive
same,outcome,[14],inactive
same,outcome,[16],inactive
same,outcome,[15],inactive
same,outcome,[8],inactive
same,outcome,[11],inactive
same,AC50,[12],191 µM (active)
same,outcome,[13],inactive
